This passage reports Potency, outcome and max activation results from PubChem BioAssay (Tox21).

SMILES strings stand for the structures. Values joined by “and” are separate entries in the source; they are usually repeats but may differ in a detail not shown here. Identical values can stand only once. Values without a mark were called inactive. Active and inactive are the calls of the source. Unless noted, calls follow the shape of the dose curve; as a rule, active = well fitted curve in the direction sought with a large enough effect in the repeat runs; inconclusive = weak or mixed curves; inactive = no such curve, though single readings can be large; an effect the other way counts as inactive or inconclusive.

A short description of assay [1]: qHTS assay for small molecule agonists of the p53 signaling pathway - cell viability (AID 651633; calls by dose curve;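 also: p53RE-bla HCT reporter cells with a stable beta-lactamase p53 reporter; series mostly up to about 83 µM; nearly all actives have a fitted effect of over 30% in size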). Summed up: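 p53RE-bla cells, seeded at 4,000 per well and rested 5 h at 37 C/5% CO2, received compounds in DMSO for 16 h at 37 C. CellTiter-Glo was then added, and luminescence was read after 30 min at room temperature to gauge cytotoxicity.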
Assay [2] in a line: qHTS assay to test for compound auto fluorescence at 460 nm (blue) in HEK293 cells (AID 720678). Summed up:
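Intrinsic compound fluorescence is recorded in live HEK293 cultures after overnight incubation at 37C, 5% CO2, using excitation 405 nm and emission 460 nm. Values are referenced to triamterene.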

The nature of assay [3]: qHTS assay to test for compound auto fluorescence at 590 nm (red) in HEK293 cells (AID 720679). Summed up: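 Red autofluorescence, HEK293 cells: 2,000 cells/well; attach 4-5 hr 37C; add 23 nL cpd or DMSO; incubate o/n 37C 5% CO2; read Ex540/Em590; Rose Bengal sodium reference.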
For orientation: Quantitative high-throughput screening tests each substance at several concentrations.

Assay [4] is described as follows: qHTS assay to test for compound auto fluorescence at 535 nm (green) in HEK293 cells (AID 720680).
The nature of assay [5]: qHTS assay to test for compound auto fluorescence at 590 nm (red) in HepG2 cell free culture (AID 720684). A digest of the protocol:
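Ex 540 / Em 590 nm read of compound in cell-free MEM (10% FBS). Rose Bengal sodium reference.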

The target of assay [6] is Glucocorticoid receptor (Homo sapiens) (UniProt P04150). As to the kind of experiment: qHTS assay to identify small molecule agonists of the glucocorticoid receptor (GR) signaling pathway (AID 720691; active = well fitted activation curve with a large enough effect in the signal ratio in the repeat runs, not every such curve was filed as active; inconclusive = weak or mixed curves, or effect the other way; inactive = no such curve, though single readings can be large or run the other way; the % refers to the signal ratio). Summed up:
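HeLa GR-bla reporter line; cells pre-incubated 4 h, compound in DMSO 18 h at 37 C; LiveBLAzer B/G FRET substrate 2 h RT; fluorescence intensity read-out.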

Assay [7] can be described thus: qHTS assay for identifying genotoxic compounds that show differential cytotoxicity against isogenic chicken DT40 cell lines with known DNA damage response pathways - wild type cell line (AID 743012). Also: nearly all actives have a fitted effect of over 60% in size. A digest of the protocol:
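CellTiter-Glo luminescence readout of viability in wild type DT40 cells after 40 h compound exposure at 37 C/5% CO2; 300 cells/well; reagent incubated 30 min at room temperature before reading.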

A short description of assay [8]: qHTS assay for identifying genotoxic compounds that show differential cytotoxicity against isogenic chicken DT40 cell lines with known DNA damage response pathways - Rev3 mutant cell line (AID 743014). Also: nearly all actives have a fitted effect of over 55% in size.
The nature of assay [9]: qHTS assay to identify small molecule antagonists of the androgen receptor (AR) signaling pathway using the MDA cell line - cell viability counter screen (AID 743041; also: nearly all actives have a fitted effect of over 45% in size). Summed up:
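In this qHTS counter assay, fluorescence intensity after CellTiter-Fluor addition indicated viability of MDA-kb2 AR-luc cells given compounds and R1881 for 16 h at 37C.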

Assay [10] is described as follows: qHTS assay to identify small molecule antagonists of the thyroid receptor (TR) signaling pathway - cell viability counter screen (AID 743064). Also: nearly all actives have a fitted effect of over 50% in size. Summed up: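 Counter screen for cytotoxicity: compound plus T3 (1 nM final) on GH3.TRE-Luc cells, 23.5 h at 37 °C, then fluorescence viability readout with CellTiter-Fluor.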
The target of assay [11] is Estrogen receptor (Homo sapiens) (UniProt P03372). The assay can be described thus: qHTS assay to identify small molecule agonists of the estrogen receptor alpha (ER-alpha) signaling pathway (AID 743075; calls by dose curve;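 also: HEK293 GripTite cells with ER-alpha and UAS-driven beta-lactamase reporter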; also: potency is read from the fitted curve at half-maximal effect).
Sequence of Estrogen receptor (Homo sapiens) (P03372 whole entry, looked up): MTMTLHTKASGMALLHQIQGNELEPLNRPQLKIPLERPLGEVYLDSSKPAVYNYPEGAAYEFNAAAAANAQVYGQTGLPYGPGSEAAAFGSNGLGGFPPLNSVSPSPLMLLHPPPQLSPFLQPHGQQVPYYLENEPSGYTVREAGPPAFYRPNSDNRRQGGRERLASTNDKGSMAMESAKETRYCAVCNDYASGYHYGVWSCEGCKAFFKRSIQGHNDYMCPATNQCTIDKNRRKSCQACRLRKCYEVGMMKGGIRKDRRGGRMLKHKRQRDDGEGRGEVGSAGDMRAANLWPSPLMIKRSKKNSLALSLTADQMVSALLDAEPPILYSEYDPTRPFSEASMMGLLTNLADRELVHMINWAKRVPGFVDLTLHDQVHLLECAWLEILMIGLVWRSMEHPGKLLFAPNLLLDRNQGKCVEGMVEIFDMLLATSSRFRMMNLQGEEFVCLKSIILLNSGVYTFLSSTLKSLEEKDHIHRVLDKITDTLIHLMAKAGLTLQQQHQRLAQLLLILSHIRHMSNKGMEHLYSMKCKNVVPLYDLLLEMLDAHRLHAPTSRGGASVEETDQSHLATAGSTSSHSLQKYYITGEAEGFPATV
A short description of assay [12]: qHTS assay to identify small molecule antagonists of the estrogen receptor alpha (ER-alpha) signaling pathway using the BG1 cell line (AID 743080; calls by dose curve;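 also: BG1 cells stimulated with 17beta-estradiol alongside compound; series mostly up to about 70 µM; nearly all actives have a fitted effect of over 25% in size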). Summed up:
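Readout is ONE-Glo luminescence, taken 30 min at room temperature after reagent addition, preceded by a CellTiter-Fluor viability read; BG1-Luc-4E2 cells had received compound and 17beta-estradiol for 21.5 h at 37 C.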

For assay [13], the target named is Peroxisome proliferator-activated receptor gamma (Homo sapiens) (UniProt P37231). The assay can be described thus: qHTS assay to identify small molecule agonists of the peroxisome proliferator-activated receptor gamma (PPARg) signaling pathway (AID 743094; active = well fitted activation curve with a large enough effect in the signal ratio in the repeat runs, not every such curve was filed as active; inconclusive = weak or mixed curves, or effect the other way; inactive = no such curve, though single readings can be large or run the other way; the % refers to the signal ratio). A digest of the protocol: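 HEK293H PPARg-bla cells, 5 h settle at 37C/5% CO2; compound (DMSO) 17 h, 37C; B/G FRET substrate 1 h RT; fluorescence intensity read-out. qHTS format.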
Sequence of Peroxisome proliferator-activated receptor gamma (Homo sapiens) (P37231 whole entry, looked up): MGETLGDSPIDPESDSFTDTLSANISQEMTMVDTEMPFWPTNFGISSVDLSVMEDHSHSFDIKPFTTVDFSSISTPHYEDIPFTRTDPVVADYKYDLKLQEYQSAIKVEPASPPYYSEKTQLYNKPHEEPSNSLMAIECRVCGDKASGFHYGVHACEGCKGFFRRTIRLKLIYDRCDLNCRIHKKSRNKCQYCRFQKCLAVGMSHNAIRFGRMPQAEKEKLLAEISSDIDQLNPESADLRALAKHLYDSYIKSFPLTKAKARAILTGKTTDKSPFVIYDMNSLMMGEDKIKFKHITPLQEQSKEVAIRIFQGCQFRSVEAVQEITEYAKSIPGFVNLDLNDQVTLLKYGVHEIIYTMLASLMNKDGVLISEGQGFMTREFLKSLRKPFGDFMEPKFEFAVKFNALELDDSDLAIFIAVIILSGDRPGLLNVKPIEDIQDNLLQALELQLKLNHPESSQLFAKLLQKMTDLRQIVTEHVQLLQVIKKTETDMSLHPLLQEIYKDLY

Assay [14] addresses Nuclear receptor subfamily 1 group I member 2 (Rattus norvegicus) (UniProt Q9R1A7). The assay can be described thus: Rat pregnane X receptor (rPXR) activation by small molecules, qHTS assay (AID 1346983). Also: nearly all actives have a fitted effect of over 20% in size. To be noted: rPXR luciferase reporter cells, One-Glo luminescence, 24 h; max activation: hits give high values. A digest of the protocol: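 Cell-based rPXR luciferase reporter assay, 2,000 cells per well, rested 5hr at 37 C before compound addition in DMSO, then 24 hr at 37 C. One-Glo reagent was added and luminescence read after 30 min at room temperature.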

The target of assay [15] is Nuclear receptor subfamily 1 group I member 2 (Homo sapiens) (UniProt O75469). The assay can be described thus: CYP3A4 induction through human pregnane X receptor (PXR) by small molecules, qHTS assay (AID 1346984). Also: nearly all actives have a fitted effect of over 40% in size. Summed up:
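HepG2-derived DPX-2 line carrying PXR plus a CYP3A4-promoter luciferase reporter; cells plated 5 hr, compound-exposed 24 hr at 37C. CYP3A4 activity probed with 3uM (final) Luciferin-IPA for 3hr, then luciferase read after One-Glo.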

Assay [16] shares this target. As to the kind of experiment: Human pregnane X receptor (PXR) activation by small molecules, qHTS assay (AID 1346985). Also: nearly all actives have a fitted effect of over 40% in size. A digest of the protocol:
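DPX-2 cells (HepG2 co-transfected with a PXR response element and a CYP3A4-promoter luciferase construct) were seeded at 2,000 per well, rested 5 hr at 37C, then exposed to DMSO-dissolved compounds for 24 hr. Activation was read as luciferase luminescence.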

The nature of assay [17]: qHTS assay to identify small molecule antagonists of the androgen receptor (AR) signaling pathway - cell viability counter screen (AID 743033; also: nearly all actives have a fitted effect of over 45% in size).
Assay [18] deals with Estrogen receptor (Homo sapiens) (UniProt P03372). The assay can be described thus: qHTS assay to identify small molecule agonists of the estrogen receptor alpha (ER-alpha) signaling pathway using the BG1 cell line (AID 743079). Also: nearly all actives have a fitted effect of over 20% in size. Also: potency is read from the fitted curve at half-maximal effect.
Assay [19] is described as follows: qHTS assay to identify small molecule that activate the aryl hydrocarbon receptor (AhR) signaling pathway - cell viability counter screen (AID 743086).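 Also: HepG2 liver cells carrying the AhR DRE luciferase reporter; series mostly up to about 70 µM; nearly all actives have a fitted effect of over 45% in size.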 A digest of the protocol: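 HepG2-AhR-luc (HG2L7.5c1) cells, 4000/well, were preincubated 5 h at 37C, exposed to compound in qHTS format for 24 hr at 37C, then given CellTiter-Fluor for 30 min; viability was read as fluorescence in the reporter wells.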
% is scaled to controls: 0 for no effect and ±100 for the full control effect.

Sequence of Nuclear receptor subfamily 1 group I member 2 (Rattus norvegicus) (Q9R1A7 whole entry, looked up): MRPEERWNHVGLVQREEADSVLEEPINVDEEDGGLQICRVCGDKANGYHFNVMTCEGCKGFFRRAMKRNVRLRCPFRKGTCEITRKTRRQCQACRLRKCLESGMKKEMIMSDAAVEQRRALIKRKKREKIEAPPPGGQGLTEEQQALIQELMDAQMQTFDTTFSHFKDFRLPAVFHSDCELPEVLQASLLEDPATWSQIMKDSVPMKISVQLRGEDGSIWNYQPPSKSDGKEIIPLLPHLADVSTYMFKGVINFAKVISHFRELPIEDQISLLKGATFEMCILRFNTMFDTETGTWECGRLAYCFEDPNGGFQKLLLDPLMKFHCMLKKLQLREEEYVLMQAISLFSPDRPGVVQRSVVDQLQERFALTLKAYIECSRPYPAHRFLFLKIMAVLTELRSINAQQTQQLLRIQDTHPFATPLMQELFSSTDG
Sequence of Glucocorticoid receptor (Homo sapiens) (P04150 whole entry, looked up): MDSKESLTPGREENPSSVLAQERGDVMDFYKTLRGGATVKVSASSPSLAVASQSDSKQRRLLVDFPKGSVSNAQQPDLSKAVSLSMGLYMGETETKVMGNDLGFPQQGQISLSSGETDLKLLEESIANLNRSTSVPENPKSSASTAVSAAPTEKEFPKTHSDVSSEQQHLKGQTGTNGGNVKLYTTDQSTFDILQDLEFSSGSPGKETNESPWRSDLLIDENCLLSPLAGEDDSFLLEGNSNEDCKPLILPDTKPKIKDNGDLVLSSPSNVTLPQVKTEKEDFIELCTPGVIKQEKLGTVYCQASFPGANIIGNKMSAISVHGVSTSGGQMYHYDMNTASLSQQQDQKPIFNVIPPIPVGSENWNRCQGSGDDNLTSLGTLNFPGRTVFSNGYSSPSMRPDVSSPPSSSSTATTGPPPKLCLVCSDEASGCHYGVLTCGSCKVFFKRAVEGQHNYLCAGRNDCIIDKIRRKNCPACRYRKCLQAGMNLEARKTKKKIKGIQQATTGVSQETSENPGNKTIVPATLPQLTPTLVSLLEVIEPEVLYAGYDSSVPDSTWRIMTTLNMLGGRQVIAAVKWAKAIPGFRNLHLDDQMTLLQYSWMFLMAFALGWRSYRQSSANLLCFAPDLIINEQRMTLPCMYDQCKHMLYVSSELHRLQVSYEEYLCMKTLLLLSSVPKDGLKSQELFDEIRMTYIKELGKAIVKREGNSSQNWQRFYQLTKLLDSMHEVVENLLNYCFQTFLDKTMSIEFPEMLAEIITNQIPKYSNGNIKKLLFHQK

As to `CCON=O`, the Potency result in [1], in assay [2], in assay [4], in assay [6], in assay [7] and in [8] was “inactive” in each case. The Potency result in assay [9], in [10], in assay [11], in assay [12], in [13] and in [15] was “inactive” in each case. The Potency entry in assay [16] was “inactive”. For the same molecule, the result in assay [3] and in assay [5] was inactive. In addition, the max activation in assay [14] was -2.18%.

As to `S=C(S)N1CCNCC1`, the Potency entry in [1], in assay [4], in assay [6], in [7], in assay [17] and in assay [9] was “inactive” each time. In addition, the Potency result in assay [10], in [11], in assay [18], in [12], in assay [13] and in assay [15] was “inactive” in each case. Further, the Potency result in [16] is “inactive”. Also, the molecule was classed as inactive in assay [3] and in [5]. The max activation in assay [14] is -2.4%.

For the molecule `CCCCCCC(=O)O[C@H]1CC[C@H]2[C@@H]3CC[C@H]4CC(=O)C=C(C)[C@]4(C)[C@H]3CC[C@]12C`, the call in assay [3] and in assay [5] was inactive. For the same molecule, the Potency result in assay [4], in assay [6], in [8], in assay [9], in assay [10] and in [12] was “inactive” each time. Also, the Potency entry in [13], in assay [15] and in assay [16] was “inactive” each time. The Potency in assay [11] is 6.74 µM [inconclusive] (active); in assay [18] it was 2.11 µM (active). Further, the max activation in assay [14] was -2.7%.

On to `CN1CCCC(=C(c2cccs2)c2cccs2)C1`, for which the Potency entry in assay [1], in assay [2], in assay [4], in assay [8], in assay [17] and in [10] was “inactive” in each case. Also, the Potency entry in assay [11], in [18], in assay [12], in assay [19], in assay [13] and in assay [15] was “inactive” throughout. Further, the Potency result in [16] was “inactive”. Also, the result in assay [3] and in assay [5] was inactive. Besides, the max activation in [14] is -1%.

For the molecule `C[N+]1(C)[C@@H]2CC[C@H]1CC(OC(=O)c1c[nH]c3ccccc13)C2` (some centres undefined), the Potency entry in assay [1], in assay [2], in [4], in assay [6], in [7] and in [17] was “inactive” in each case. The Potency result in assay [9], in [10], in assay [11], in assay [18], in assay [12] and in assay [13] was “inactive” each time. For the same molecule, the Potency result in assay [15] and in assay [16] was “inactive” throughout. Also, the molecule was called inactive in [5]. For the same molecule, the max activation in assay [14] was -3.92%.

Turning to `O=C(CS(=O)C(c1ccccc1)c1ccccc1)NO` (centres undefined), the Potency entry in assay [1], in assay [2], in [4], in assay [6], in assay [8] and in [9] was “inactive” in each case. Also, the Potency result in [10], in assay [11], in [18], in assay [12], in assay [13] and in [15] was “inactive” each time. Also, the Potency result in assay [16] is “inactive”. Besides, the result in assay [3] and in [5] was inactive. In addition, the max activation in assay [14] was -2.68%.

As for `CNC(C)C(O)c1ccc(O)cc1` (centres undefined), the Potency entry in assay [1], in assay [2], in [4], in assay [7], in assay [10] and in assay [11] was “inactive” each time. Also, the Potency result in assay [18], in assay [12], in assay [19], in assay [13], in assay [15] and in assay [16] was “inactive” in each case. In addition, the outcome in assay [3] and in assay [5] was inactive. The max activation in assay [14] was -2.76% and -1.51%.
